Source: PubChem BioAssay (Tox21)
Records with an inconclusive call do not appear. Active and inactive are the calls of the source. Unless noted, calls follow the shape of the dose curve; as a rule, active = well fitted curve in the direction sought with a large enough effect in the repeat runs; inconclusive = weak or mixed curves; inactive = no such curve, though single readings can be large; an effect the other way counts as inactive or inconclusive.

How the values were obtained:
[1] = qHTS assay to identify small molecule agonists of the peroxisome proliferator-activated receptor delta (PPARd) signaling pathway - cell viability counter screen (AID 743211); also: nearly all actives have a fitted effect of over 55% in size
Method in brief: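 PPARd-bla HEK293H cells (UAS-beta-lactamase reporter) were treated with compounds for 17 h at 37 C. Viability was then read in the same wells by CellTiter-Glo luminescence after 30 min at room temperature.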

[2] = target: Peroxisome proliferator-activated receptor delta (Homo sapiens) (UniProt Q03181); experiment: qHTS assay to identify small molecule agonists of the peroxisome proliferator-activated receptor delta (PPARd) signaling pathway (AID 743212; calls by dose curve)
Method in brief: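 Read-out: beta-lactamase FRET fluorescence after 2 h room-temperature incubation with LiveBLAzer B/G substrate. Cells were HEK293H carrying a UAS-bla reporter for PPARd, treated at 37 C with DMSO-dissolved compounds.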

[3] = qHTS assay to identify small molecule antagonists of the peroxisome proliferator-activated receptor delta (PPARd) signaling pathway - cell viability counter screen (AID 743213); also: nearly all actives have a fitted effect of over 50% in size
Method in brief: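 CellTiter-Glo was added to PPARd-bla HEK293H wells following 17 h compound treatment in the presence of 300 nM L165041. Luminescence was recorded after 30 min at room temperature.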

[4] = target: Peroxisome proliferator-activated receptor delta (Homo sapiens) (UniProt Q03181); experiment: qHTS assay to identify small molecule antagonists of the peroxisome proliferator-activated receptor delta (PPARd) signaling pathway (AID 743215; active = well fitted inhibition curve with a large enough effect in the signal ratio in the repeat runs, not every such curve was filed as active; the % refers to the signal ratio;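 also: cells stimulated with agonist L165041 at 300 nM final during compound exposure; series mostly up to about 62 µM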)
Method in brief: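 Plated HEK293H PPARd-bla cells rested 5 h at 37 C and 5% CO2. Compound, then agonist L165041 at 300 nM final, was added; 17 h at 37 C followed. Substrate loading, 2 h room temperature, fluorescence measured.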

[5] = qHTS assay to identify small molecule agonists of the farnesoid-X-receptor (FXR) signaling pathway - cell viability counter screen (AID 743218); also: nearly all actives have a fitted effect of over 45% in size
Method in brief: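 Viability of FXR-bla HEK 293T cells is measured by ATP-based CellTiter-Glo luminescence following 16 h compound treatment at 37 C and a prior 2 h room-temperature beta-lactamase substrate step.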

[6] = qHTS assay to identify small molecule antagonists of the farnesoid-X-receptor (FXR) signaling pathway - cell viability counter screen (AID 743221; active = well fitted cell-killing curve with a large enough effect in the repeat runs, not every such curve was filed as active; also: nearly all actives have a fitted effect of over 50% in size)
Method in brief: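 FXR-UAS-bla HEK 293T cells were treated with test compounds plus chenodeoxycholic acid (50 uM final) for 16 h at 37 C. Cell viability in the same wells was then read as CellTiter-Glo luminescence after 30 min at room temperature.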

[7] = target: Vitamin D3 receptor (Homo sapiens) (UniProt P11473); experiment: qHTS assay to identify small molecule agonists of the vitamin D receptor (VDR) signaling pathway (AID 743222; calls by dose curve)
Method in brief: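 Fluorescence from cleaved LiveBLAzer B/G FRET substrate served as readout. VDR-bla cells had been treated 16 h at 37C with test compounds in DMSO, following a 4 h settling period, and substrate was loaded for 2 h at RT.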

[8] = target: Vitamin D3 receptor (Homo sapiens) (UniProt P11473); experiment: qHTS assay to identify small molecule antagonists of the vitamin D receptor (VDR) signaling pathway (AID 743223; active = well fitted inhibition curve with a large enough effect in the signal ratio in the repeat runs, not every such curve was filed as active; the % refers to the signal ratio)
Method in brief: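 VDR-bla cells were plated, incubated 4 h at 37C, then given compound and 1alpha,25-dihydroxyvitamin D3 (3 nM final). After 16 h at 37C, LiveBLAzer B/G FRET substrate was added for 2 h at room temperature and fluorescence read.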

[9] = target: Bile acid receptor (Homo sapiens) (UniProt Q96RI1); experiment: qHTS assay to identify small molecule antagonists of the farnesoid-X-receptor (FXR) signaling pathway (AID 743217; active = well fitted inhibition curve with a large enough effect in the signal ratio in the repeat runs, not every such curve was filed as active; the % refers to the signal ratio)
Method in brief: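 Screen of the Tox21 10K library in quantitative HTS format using FXR-UAS-bla HEK 293T reporter cells. Agonist chenodeoxycholic acid, 50 uM final, added with compounds; 16 h incubation at 37 °C; beta-lactamase FRET fluorescence measured.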

[10] = target: Bile acid receptor (Homo sapiens) (UniProt Q96RI1); experiment: qHTS assay to identify small molecule agonists of the farnesoid-X-receptor (FXR) signaling pathway (AID 743220; active = well fitted activation curve with a large enough effect in the signal ratio in the repeat runs, not every such curve was filed as active; the % refers to the signal ratio)
Method in brief: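 FXR-UAS-bla HEK 293T cells carrying a UAS-driven beta-lactamase reporter were plated for 5 h at 37C/5% CO2, then exposed to DMSO-dissolved Tox21 10K compounds for 16 h at 37C. A LiveBLAzer B/G FRET substrate was loaded for 2 h at room temperature before fluorescence reading.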

Measured: Potency

Chain of Bile acid receptor (Homo sapiens) (Q96RI1 whole entry, looked up): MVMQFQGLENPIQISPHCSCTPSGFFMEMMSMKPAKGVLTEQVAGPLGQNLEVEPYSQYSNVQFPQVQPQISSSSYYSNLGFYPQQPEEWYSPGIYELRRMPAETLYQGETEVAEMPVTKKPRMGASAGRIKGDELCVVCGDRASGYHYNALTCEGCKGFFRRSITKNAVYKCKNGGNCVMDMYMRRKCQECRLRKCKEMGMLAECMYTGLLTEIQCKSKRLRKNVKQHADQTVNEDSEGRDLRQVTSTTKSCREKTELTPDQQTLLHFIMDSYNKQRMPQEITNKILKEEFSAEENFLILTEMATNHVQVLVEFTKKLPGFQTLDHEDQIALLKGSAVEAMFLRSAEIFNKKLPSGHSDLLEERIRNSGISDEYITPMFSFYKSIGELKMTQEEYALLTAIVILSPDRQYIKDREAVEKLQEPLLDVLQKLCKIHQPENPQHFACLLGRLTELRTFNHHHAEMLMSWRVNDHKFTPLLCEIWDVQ
Chain of Peroxisome proliferator-activated receptor delta (Homo sapiens) (Q03181 whole entry, looked up): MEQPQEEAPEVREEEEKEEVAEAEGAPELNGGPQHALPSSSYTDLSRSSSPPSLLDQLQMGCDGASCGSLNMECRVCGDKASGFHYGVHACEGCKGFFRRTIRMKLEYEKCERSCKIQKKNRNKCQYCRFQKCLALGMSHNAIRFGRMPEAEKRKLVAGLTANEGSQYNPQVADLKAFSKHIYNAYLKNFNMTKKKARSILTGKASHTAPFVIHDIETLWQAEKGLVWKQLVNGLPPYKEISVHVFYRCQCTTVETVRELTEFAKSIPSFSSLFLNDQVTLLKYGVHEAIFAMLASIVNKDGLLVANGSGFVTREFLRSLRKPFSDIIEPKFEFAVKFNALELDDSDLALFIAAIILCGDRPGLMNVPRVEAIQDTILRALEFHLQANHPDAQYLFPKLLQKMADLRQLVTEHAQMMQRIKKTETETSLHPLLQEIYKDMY
Chain of Vitamin D3 receptor (Homo sapiens) (P11473 whole entry, looked up): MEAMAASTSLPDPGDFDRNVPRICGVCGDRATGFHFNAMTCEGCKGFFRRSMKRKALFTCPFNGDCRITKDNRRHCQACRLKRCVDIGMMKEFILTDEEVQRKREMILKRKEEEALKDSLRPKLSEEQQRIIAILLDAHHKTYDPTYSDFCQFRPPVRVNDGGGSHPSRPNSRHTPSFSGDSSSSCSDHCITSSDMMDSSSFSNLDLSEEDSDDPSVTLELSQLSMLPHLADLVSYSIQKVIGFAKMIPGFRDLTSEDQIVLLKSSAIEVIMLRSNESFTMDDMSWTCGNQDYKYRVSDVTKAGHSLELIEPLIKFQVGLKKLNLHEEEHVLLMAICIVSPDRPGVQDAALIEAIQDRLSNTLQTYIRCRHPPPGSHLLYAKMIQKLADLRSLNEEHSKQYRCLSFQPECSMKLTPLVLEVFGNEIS

Cl/C=C\Cl
not listed: [9] | [10]
inactive: all other assays above

CCBr
not listed: [6] | [9] | [10]
inactive: all other assays above

CCOC(=O)CBr
not listed: [5] | [10]
inactive: all other assays above

Brc1ccccc1
inactive: [1] | [2] | [3] | [4] | [5] | [7]

CCOP(=O)(OCC)O/C(=C/Cl)c1ccc(Cl)cc1Cl
not listed: [9] | [10]
inactive: all other assays above

c1ccc(C2CC2)c(OCC2=NCCN2)c1
inactive: [1] | [2] | [3] | [4] | [6] | [7]

Cc1ccccc1CCl
not listed: [8] | [9] | [10]
inactive: all other assays above

CCCCN(N=O)C(=N)N[N+](=O)[O-]
not listed: [9] | [10]
inactive: all other assays above

Clc1ccc(C2(Cn3cncn3)CC(Br)CO2)c(Cl)c1 (configuration not stated)
not listed: [9]
inactive: all other assays above

COC1=CC(=O)O[C@@H](CCc2ccccc2)C1
not listed: [8] | [9] | [10]
inactive: all other assays above

CCCN(CCC)c1c([N+](=O)[O-])cc(S(C)(=O)=O)cc1[N+](=O)[O-]
inactive: [1] | [2] | [3] | [4] | [5] | [6]

CNP(=O)(OC)Oc1ccc(C(C)(C)C)cc1Cl (configuration not stated)
not listed: [6] | [9] | [10]
inactive: all other assays above

C#CCOC(C(=O)OCCN(C)C)(c1ccccc1)c1ccccc1
inactive: [1] | [2] | [3] | [4] | [6] | [7]

Cc1ccccc1C(=O)Nc1cccc(OC(C)C)c1
inactive: [1] | [2] | [3] | [4] | [6]

Clc1cc(C(Cl)(Cl)Cl)cnc1Cl
not listed: [2] | [6] | [10]
inactive: all other assays above

Clc1cc(Cl)c(Cl)c(Cl)c1
inactive: [1] | [2] | [4] | [6] | [7] | [8]

C=CC(=O)OCCCCO
not listed: [2] | [7] | [8]
inactive: all other assays above

O=Cc1ccc2c(c1)OCO2
not listed: [2] | [6]
inactive: all other assays above

CCCN(CCCl)c1c([N+](=O)[O-])cc(C(F)(F)F)cc1[N+](=O)[O-]
not listed: [4]
inactive: all other assays above

S=C=NCc1ccccc1
inactive: [1] | [2] | [3] | [5] | [7] | [8]

CCOc1ccc(C(C)(C)COCc2cccc(Oc3ccccc3)c2)cc1
not listed: [2] | [8]
inactive: all other assays above

O=[N+]([O-])C(Br)(CO)CO
not listed: [2] | [7] | [8]
inactive: all other assays above

Cn1cc[n+](C)c1 (tested in a mixture with another compound)
inactive: [1] | [2] | [4] | [9] | [5] | [6]

CCCCCCCCCCOC(=O)c1ccccc1C(=O)OCCCCCCCCCC
inactive: [1] | [3] | [4] | [9] | [10] | [6]

CCC(COC(=O)c1cc(OC)c(OC)c(OC)c1)(c1ccccc1)N(C)C (configuration not stated)
inactive: [1] | [2] | [3] | [5] | [6] | [7]

c1ccoc1
not listed: [2]
inactive: all other assays above

CCOP(=S)(OCC)Oc1nc(Cl)c(Cl)cc1Cl
not listed: [2]
inactive: all other assays above

CCOP(=S)(Oc1ccc([N+](=O)[O-])cc1)c1ccccc1 (configuration not stated)
inactive: [1] | [2] | [3] | [6] | [7] | [8]

CN1C(=O)C(O)N=C(c2ccccc2)c2cc(Cl)ccc21 (configuration not stated)
inactive: [1] | [2] | [5] | [6]

CN1[C@@H]2CC[C@H]1CC(OC(=O)c1cc(Cl)cc(Cl)c1)C2 (some centres not stated)
inactive: [1] | [2] | [4]

Nc1ccc([N+](=O)[O-])cc1[N+](=O)[O-]
not listed: [5] | [9] | [10]
inactive: all other assays above
